Measurements reported in PubChem BioAssay.
Records with an inconclusive call do not appear. Activity calls are given as the source filed them.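 The calls were made as follows, unless noted: active = response below a set limit, under 55% cells CD8-positive and vesicle-bound, and CD8 cells' 90th-percentile brightness under 279; inactive = the rest.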

Key:
[1] = rapamycin-like changes in RPL19A-GFP expression – cell-based, S. cerevisiae, multiplex flow cytometry, primary screen (AID 1862; in the data active = percent of DMSO control GFP below about 86%;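 also: lower values mimic rapamycin by blocking the RPL19A rise seen in DMSO cells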); conditions: S. cerevisiae RPL19A-GFP strain, flow cytometry fluorescence, 3 h; at 10 µM; stronger effect = lower value
[2] = TOR pathway GLN3 branch reporter MEP2-GFP changes – S. cerevisiae, multiplex flow cytometry, primary screen (AID 1867;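 active = GFP response, as percent of the DMSO control, above the screen-wide mean plus 3 SD, about 139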;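 also: median GFP channel fluorescence of barcode-gated MEP2-GFP cells measured by flow cytometry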); conditions: S. cerevisiae MEP2-GFP strain, 3 h, at 10 µM, stronger effect = higher value, 100% means same as DMSO wells
[3] = TOR pathway RTG branch CIT2 reporter changes – S. cerevisiae, GFP fusion, multiplex flow cytometry, primary screen (AID 1870;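 active = percent response above a set limit, the screen-wide mean plus 3 SD, cut at about 130% in these data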;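 also: barcoded CIT2-GFP strain pooled with four other GFP strains with rapamycin as positive control; median GFP fluorescence per well over plate mean of DMSO wells so 100% = DMSO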); conditions: S. cerevisiae CIT2-GFP expression, 3 h, at 10 µM, stronger effect = higher value
[4] = TOR pathway LAP4-GFP level changes – S. cerevisiae, multiplex flow cytometry, primary screen (AID 1873;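 active = GFP signal, as percent of the solvent control, above the screen mean plus 3 SD, about 149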); conditions: S. cerevisiae LAP4-GFP expression, 3 h, at 10 µM, stronger effect = higher value
[5] = yeast AGP1-GFP level changes, GLN3 branch – cell-based, multiplex flow cytometry, S. cerevisiae, primary screen (AID 1887;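 active = GFP signal above the screen-wide mean plus 3 SD, that is over about 124.5% of the solvent control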;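 also: AGP1-GFP fusion strain of S. cerevisiae within a five-strain barcoded multiplex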); conditions: 3 h, at 10 µM, stronger effect = higher value
[6] = reduced mouse 2C T cell binding to pMHC/ICAM-1 vesicles – MLPCN validation set, flow cytometry, LFA-1/ICAM-1 modulator project, pilot screen (AID 2523); conditions: 2C mouse CD8+ T cells, at 7 µM, stronger effect = lower value; double positive events: measured here: CD8+/vesicle+ event percentage;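 as to vesicle binding response: mean PE anti-B7-1 fluorescence of CD8+ cells relative to row control; 100% = QL9-loaded vesicles with DMSO vehicle in the same plate row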
[7] = target: Integrin beta-1 (Homo sapiens) + Integrin alpha-4 (Homo sapiens) (UniProt P13612+P05556); assay: alpha4beta1 integrin LIBS antibody binding reduction – U937 cells, HUTS-21 mAb, flow cytometry, validation set, VLA-4 allosteric modulator project, pilot screen (AID 2674;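 active = inhibition above 50%, about 3 SD of the validation set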;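 also: antibody binding induced by the VLA-4 ligand LDV present at three times its Kd; 0% = LDV ligand with antibody and no compound and 100% = antibody without LDV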); conditions: HUTS-21 LIBS mAb binding, at 6.7 µM, stronger effect = higher value, binding induced by LDV ligand
Integrin beta-1 (Homo sapiens) + Integrin alpha-4 (Homo sapiens), sequence (P05556 whole entry, looked up): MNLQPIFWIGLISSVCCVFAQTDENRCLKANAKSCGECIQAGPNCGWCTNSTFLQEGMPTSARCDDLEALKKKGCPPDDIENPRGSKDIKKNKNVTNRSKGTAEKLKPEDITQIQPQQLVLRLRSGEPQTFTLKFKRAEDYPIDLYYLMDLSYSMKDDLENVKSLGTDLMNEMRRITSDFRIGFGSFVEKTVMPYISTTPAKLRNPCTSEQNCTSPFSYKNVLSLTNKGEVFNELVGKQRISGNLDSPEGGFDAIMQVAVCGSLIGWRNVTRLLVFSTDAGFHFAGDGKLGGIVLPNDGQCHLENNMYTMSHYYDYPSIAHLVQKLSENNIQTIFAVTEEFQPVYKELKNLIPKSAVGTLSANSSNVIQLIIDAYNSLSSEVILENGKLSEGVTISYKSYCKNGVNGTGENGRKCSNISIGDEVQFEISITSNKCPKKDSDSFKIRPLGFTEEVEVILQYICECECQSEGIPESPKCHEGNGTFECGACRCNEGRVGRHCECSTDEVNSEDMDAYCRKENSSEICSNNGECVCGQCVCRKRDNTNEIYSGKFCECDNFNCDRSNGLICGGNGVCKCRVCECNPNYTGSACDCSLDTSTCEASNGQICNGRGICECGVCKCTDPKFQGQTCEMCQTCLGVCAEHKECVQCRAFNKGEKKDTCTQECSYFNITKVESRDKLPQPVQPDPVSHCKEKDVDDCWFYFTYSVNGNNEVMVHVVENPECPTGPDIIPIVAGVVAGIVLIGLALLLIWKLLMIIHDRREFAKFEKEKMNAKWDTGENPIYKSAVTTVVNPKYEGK
Integrin beta-1 (Homo sapiens) + Integrin alpha-4 (Homo sapiens), sequence (P13612 whole entry, looked up): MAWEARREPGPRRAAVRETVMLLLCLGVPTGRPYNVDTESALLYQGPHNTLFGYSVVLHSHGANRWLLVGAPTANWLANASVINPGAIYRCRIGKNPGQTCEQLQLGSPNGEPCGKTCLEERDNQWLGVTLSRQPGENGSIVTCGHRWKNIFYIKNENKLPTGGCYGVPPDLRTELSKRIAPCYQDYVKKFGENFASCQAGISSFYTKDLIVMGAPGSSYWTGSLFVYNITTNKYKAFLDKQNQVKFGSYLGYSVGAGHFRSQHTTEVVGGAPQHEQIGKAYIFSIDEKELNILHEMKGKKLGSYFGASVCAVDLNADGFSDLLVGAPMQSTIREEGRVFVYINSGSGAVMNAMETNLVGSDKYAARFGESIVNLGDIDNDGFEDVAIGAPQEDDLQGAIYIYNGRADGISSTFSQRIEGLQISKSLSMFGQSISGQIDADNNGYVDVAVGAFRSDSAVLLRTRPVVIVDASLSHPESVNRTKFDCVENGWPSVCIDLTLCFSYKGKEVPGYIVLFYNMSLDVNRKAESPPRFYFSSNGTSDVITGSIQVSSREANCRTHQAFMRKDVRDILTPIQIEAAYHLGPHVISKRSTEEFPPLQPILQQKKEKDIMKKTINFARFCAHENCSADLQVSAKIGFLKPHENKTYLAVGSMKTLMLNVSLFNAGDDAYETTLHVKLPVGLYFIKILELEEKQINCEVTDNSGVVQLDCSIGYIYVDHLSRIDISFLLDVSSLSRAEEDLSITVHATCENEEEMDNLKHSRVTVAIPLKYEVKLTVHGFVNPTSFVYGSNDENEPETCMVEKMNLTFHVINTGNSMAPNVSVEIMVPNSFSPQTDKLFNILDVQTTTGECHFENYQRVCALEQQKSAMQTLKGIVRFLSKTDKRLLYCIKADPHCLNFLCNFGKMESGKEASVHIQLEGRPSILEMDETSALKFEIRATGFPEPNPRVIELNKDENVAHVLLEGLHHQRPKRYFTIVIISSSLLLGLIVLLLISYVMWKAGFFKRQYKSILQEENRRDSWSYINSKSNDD

[8] = calorie-restriction mimetic ROS inhibitors, yeast – validation compound set, pilot screen (AID 2706;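 active = superoxide response below 65% of plate, a cut near 3 SD across the whole screen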;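 also: yeast exposed to compound for one week at 30 degrees C before staining; 100% = mean of all compound wells on the same plate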); conditions: S. cerevisiae aging, superoxide DHE fluorescence; at 10 µM; stronger effect = lower value
[9] = target: Beta-adrenergic receptor kinase 1 (Homo sapiens) (UniProt P25098); assay: GRK2 binders displacing RNA aptamer, biochemical, validation, human GRK2, bead flow cytometry (AID 488806;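 active = aptamer binding inhibition above 30%, about 3 SD of noise from non-fluorescent compounds; inactive = inhibition at or below 30%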); conditions: bead-bound GRK2, FAM-aptamer displacement, at 10 µM, stronger effect = higher value
Beta-adrenergic receptor kinase 1 (Homo sapiens), sequence (P25098 whole entry, looked up): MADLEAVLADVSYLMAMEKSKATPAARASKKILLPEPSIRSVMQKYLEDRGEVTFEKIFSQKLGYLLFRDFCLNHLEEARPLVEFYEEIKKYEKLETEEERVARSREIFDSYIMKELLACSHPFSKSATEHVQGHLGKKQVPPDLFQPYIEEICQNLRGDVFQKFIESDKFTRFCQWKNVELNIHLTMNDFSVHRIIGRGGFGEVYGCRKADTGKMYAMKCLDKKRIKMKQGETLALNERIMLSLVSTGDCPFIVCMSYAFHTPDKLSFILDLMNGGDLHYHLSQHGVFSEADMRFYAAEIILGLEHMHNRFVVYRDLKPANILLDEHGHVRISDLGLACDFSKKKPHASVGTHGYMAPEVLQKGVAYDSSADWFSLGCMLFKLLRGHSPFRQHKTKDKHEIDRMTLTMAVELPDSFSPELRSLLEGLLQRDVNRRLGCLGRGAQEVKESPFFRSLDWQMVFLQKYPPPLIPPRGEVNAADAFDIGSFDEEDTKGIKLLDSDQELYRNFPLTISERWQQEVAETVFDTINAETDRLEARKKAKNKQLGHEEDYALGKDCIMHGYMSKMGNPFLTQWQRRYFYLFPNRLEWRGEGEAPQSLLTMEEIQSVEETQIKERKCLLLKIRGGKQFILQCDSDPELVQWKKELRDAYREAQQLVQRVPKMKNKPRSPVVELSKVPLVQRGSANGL

[10] = target: Beta-2 adrenergic receptor (Homo sapiens) (UniProt P07550); assay: agonist-induced loss of surface beta2AR – cell-based, FAP fluorogen, flow cytometry, validation set, pilot screen (AID 504459;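 active = percent response above 42, roughly 3 SD of non-fluorescent test compounds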;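 also: agonist-driven loss of surface beta2AR via internalization measured by FAP dye flow cytometry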); conditions: Am2.2-beta2AR cells, at 10 µM, stronger effect = higher value
Beta-2 adrenergic receptor (Homo sapiens), sequence (P07550 whole entry, looked up): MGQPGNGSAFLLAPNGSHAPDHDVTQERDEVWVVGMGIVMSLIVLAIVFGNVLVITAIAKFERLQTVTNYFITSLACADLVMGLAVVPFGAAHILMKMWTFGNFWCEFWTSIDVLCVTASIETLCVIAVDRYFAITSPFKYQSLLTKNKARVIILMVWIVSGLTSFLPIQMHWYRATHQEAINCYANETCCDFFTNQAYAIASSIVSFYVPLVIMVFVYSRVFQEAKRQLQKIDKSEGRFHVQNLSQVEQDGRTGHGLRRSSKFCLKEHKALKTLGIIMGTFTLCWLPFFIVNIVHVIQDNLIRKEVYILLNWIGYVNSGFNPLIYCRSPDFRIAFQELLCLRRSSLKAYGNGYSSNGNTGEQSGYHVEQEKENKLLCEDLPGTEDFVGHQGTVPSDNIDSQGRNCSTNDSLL

[11] = target: AP-2 complex subunit beta (Homo sapiens) (UniProt P63010); assay: beta-arrestin/AP2 interaction blockers – biochemical, validation set, GST-AP2 beads, flow cytometry, pilot screen (AID 504541;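 active = inhibition above 54%, about 3 SD of non-fluorescent compounds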;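 also: AP2 carries R879A mutation and is captured from E. coli lysate; bead-bound FITC arrestin peptide fluorescence measuring arrestin peptide binding to AP2; 0% = DMSO wells and 100% = excess unlabeled arrestin peptide control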); conditions: FITC arrestin peptide, at 10 µM, stronger effect = higher value, AP2 beta2 appendage fragment, R879A mutant
AP-2 complex subunit beta (Homo sapiens), sequence (P63010 whole entry, looked up, the tested form may be a part, one chain of several): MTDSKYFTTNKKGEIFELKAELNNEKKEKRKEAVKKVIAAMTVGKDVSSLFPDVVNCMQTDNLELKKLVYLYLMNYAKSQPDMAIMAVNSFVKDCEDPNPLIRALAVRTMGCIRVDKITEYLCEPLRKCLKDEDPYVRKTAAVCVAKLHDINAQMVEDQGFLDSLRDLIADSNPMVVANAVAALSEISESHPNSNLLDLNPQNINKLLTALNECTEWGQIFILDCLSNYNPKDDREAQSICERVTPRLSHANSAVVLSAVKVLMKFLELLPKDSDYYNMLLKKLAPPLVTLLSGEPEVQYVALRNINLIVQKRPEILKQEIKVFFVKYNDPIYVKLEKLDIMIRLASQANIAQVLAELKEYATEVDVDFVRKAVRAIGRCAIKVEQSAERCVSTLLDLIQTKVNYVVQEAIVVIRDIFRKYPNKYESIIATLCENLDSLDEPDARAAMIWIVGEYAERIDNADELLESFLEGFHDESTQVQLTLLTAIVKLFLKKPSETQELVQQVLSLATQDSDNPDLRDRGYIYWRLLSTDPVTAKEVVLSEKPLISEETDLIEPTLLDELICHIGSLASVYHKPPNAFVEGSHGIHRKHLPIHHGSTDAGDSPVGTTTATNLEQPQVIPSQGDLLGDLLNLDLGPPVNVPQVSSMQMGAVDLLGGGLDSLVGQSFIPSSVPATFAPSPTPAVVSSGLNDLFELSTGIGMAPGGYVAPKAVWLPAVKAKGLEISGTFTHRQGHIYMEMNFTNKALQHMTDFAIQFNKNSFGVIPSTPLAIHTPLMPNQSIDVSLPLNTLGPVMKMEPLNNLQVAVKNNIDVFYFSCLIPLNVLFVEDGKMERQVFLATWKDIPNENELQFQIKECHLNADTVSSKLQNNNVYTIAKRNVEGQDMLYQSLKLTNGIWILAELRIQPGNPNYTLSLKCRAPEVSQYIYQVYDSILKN

[12] = cytosolic pH regulators acting via V-ATPase – S. cerevisiae, pHLuorin, HTS validation (AID 504600; in the data active = response above about 15%;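 also: plate controls were DMSO for no effect and reference compound for full effect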); conditions: V-ATPase proton transport, at 10 µM, stronger effect = higher value
[13] = test system: anti-desmoglein-3 scFv antibody binding to human DSG3; assay: blockers of pathogenic pemphigus antibody–desmoglein-3 binding – biochemical, validation compound set, bead-based, flow cytometry, pilot screen (AID 588368;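 active = binding below the plate cutoff, the plate median minus 3 SD, with a reading above zero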;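 also: signal is the median channel fluorescence of bead-bound GFP antibody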); conditions: Protein G beads, DSG3-Fc, scFv-GFP binding, at 10 µM, stronger effect = lower value
[14] = Nile Red efflux blockade in pump-expressing yeast – validation compound set, multiplex, phenotypic, pilot screen (AID 588506;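 active = efflux inhibition above 0.42, the validation set average plus 4 SD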;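 also: Nile Red retained in cells so higher fluorescence means more efflux inhibition; 0 = negative control wells and 1 = enniatin B 25 µM full block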); conditions: S. cerevisiae pump-expressing triplex, Nile Red efflux flow cytometry; at 10 µM; stronger effect = higher value; the pumps come from Candida albicans
[15] = target: ATP-binding cassette sub-family B member 6 (Homo sapiens) (UniProt Q9NP58); assay: blockers of ABCB6-driven porphyrin uptake – K562-ABCB6 cells, flow cytometry, validation set, pilot screen (AID 588550;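 active = inhibition above the screen-wide mean plus 3 SD, about 51%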;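 also: 0% = DMSO wells and 100% = benzethonium chloride 70 µM positive control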); conditions: K562-ABCB6 porphyrin accumulation, 1 h, at 10 µM, stronger effect = higher value
ATP-binding cassette sub-family B member 6 (Homo sapiens), sequence (Q9NP58 whole entry, looked up): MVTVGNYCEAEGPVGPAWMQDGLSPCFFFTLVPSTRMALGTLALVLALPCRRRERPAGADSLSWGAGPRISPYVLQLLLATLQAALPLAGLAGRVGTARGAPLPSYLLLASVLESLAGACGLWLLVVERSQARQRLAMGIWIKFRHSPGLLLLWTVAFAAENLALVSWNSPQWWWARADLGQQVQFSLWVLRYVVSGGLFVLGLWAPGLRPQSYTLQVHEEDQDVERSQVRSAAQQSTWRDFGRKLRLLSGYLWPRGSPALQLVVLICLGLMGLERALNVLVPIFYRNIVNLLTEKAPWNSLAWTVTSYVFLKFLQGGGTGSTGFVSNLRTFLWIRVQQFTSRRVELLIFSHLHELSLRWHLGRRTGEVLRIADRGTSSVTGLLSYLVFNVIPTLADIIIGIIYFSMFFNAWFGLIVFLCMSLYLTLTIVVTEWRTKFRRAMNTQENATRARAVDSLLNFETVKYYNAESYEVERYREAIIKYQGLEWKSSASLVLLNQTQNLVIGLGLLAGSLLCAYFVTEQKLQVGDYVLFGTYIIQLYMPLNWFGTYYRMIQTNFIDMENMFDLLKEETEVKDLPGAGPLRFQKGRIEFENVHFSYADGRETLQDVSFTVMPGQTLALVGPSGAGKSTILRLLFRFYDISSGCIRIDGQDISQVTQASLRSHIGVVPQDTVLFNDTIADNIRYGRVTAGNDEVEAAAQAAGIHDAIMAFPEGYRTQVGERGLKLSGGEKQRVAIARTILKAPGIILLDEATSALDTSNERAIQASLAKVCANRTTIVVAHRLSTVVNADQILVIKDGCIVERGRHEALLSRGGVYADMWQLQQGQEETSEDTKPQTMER

[16] = AML differentiation inducers, ER-HoxA9 marrow cells – cell-based, GFP/MAC1 double positive, flow cytometry, validation set, primary screen (AID 588685;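 active = differentiation response of at least 50%, scaled between solvent and reference control, from cells with both markers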;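 also: compound exposure lasts four days before antibody staining and flow analysis; 0% = DMSO wells and 100% = 5 µM fulvestrant positive control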); conditions: stronger effect = higher value, normalized: vehicle 0, fulvestrant 100

| SMILES | percent of DMSO control GFP [1] | GFP response vs DMSO [2] | percent response of DMSO control [3] | GFP response vs DMSO [4] | GFP response, % of DMSO [5] | double positive events [6] [%] | vesicle binding response [6] | inhibition [7] | superoxide response (% of plate) [8] | aptamer binding inhibition [9] | response [10] | inhibition [11] | response [12] | binding (% of control) [13] | efflux inhibition (fraction of control) [14] | inhibition [15] | differentiation response [16] |
| --- | --- | --- | --- | --- | --- | --- | --- | --- | --- | --- | --- | --- | --- | --- | --- | --- | --- |
| COc1ccc(/C=C(/C#N)c2cccnc2)cc1OC | 101% (inactive) | 104% (inactive) | 94.9% (inactive) | 99.4% (inactive) | 99.1% (inactive) | 54.1 | 6.8% (active) | -13.2% (inactive) | 98.6% (inactive) | 3% (inactive) | -1.52% (inactive) | 23.7% (inactive) | 0.34% (inactive) | 105% (inactive) | 0.42 (inactive) | 2% (inactive) | 17.1% (inactive) |
| NC(CO)C(=O)NNCc1ccc(O)c(O)c1O (stereo not drawn) | 98.4% (inactive) | 98.7% (inactive) | 98.6% (inactive) | 91.5% (inactive) | 96.5% (inactive) | 65.1 | 130% (inactive) | 13.7% (inactive) | 92.9% (inactive) | 8% (inactive) | 8.54% (inactive) | 62.4% (active) | -0.21% (inactive) | 60.7% (active) | 0.66 (active) | 5% (inactive) | -8.96% (inactive) |
| COc1ccc(CNCCC2(C(C)C)CCOC(C)(C)C2)cc1 (stereo not drawn) | 99.2% (inactive) | 107% (inactive) | 101% (inactive) | 88.7% (inactive) | 97.2% (inactive) | 55.9 | 52.5% (inactive) | -7.72% (inactive) | 106% (inactive) | 3% (inactive) | -6.71% (inactive) | -2.2% (inactive) | 2.72% (inactive) | 97.2% (inactive) | -0.1 (inactive) | -1% (inactive) | 0.24% (inactive) |
| COc1ccc(OC)c(C(=O)c2coc3ccc(O)cc23)c1 | 98.7% (inactive) | 109% (inactive) | 94.4% (inactive) | 146% (inactive) | 109% (inactive) | 63.7 | 192% (inactive) | -2.82% (inactive) | 88.2% (inactive) | 2% (inactive) | -29.6% (inactive) | -14.6% (inactive) | 4.67% (inactive) | 103% (inactive) | -0.04 (inactive) | 0% (inactive) | 0.92% (inactive) |
| Cc1ccc(S(=O)(=O)Oc2ccccc2/C=N/N=C(N)N)cc1 | 102% (inactive) | 103% (inactive) | 104% (inactive) | 93.7% (inactive) | 103% (inactive) | 68.2 | 172% (inactive) | 12.6% (inactive) | 97.8% (inactive) | 1% (inactive) | 7.63% (inactive) | 6.93% (inactive) | -0.49% (inactive) | 103% (inactive) | 0.01 (inactive) | 7% (inactive) | -2.64% (inactive) |
| O=C(CC1SC(=O)NC1=O)Nc1ccc(Cl)cc1 (stereo not drawn) | 101% (inactive) | 104% (inactive) | 108% (inactive) | 98% (inactive) | 108% (inactive) | 65.3 | 193% (inactive) | 6.95% (inactive) | 116% (inactive) | -1% (inactive) | 2.95% (inactive) | 1.72% (inactive) | 1.59% (inactive) | 100% (inactive) | -0.205 (inactive) | -3% (inactive) | -16.3% (inactive) |
| COc1ccc(CCN=CC2=C(O)CC(C)(C)CC2=O)cc1 | 109% (inactive) | 106% (inactive) | 106% (inactive) | 91.4% (inactive) | 102% (inactive) | 62.4 | 6690% (inactive) | -2.53% (inactive) | 91.4% (inactive) | -2% (inactive) | -5.19% (inactive) | -11.8% (inactive) | 2.74% (inactive) | 101% (inactive) | 0.02 (inactive) | 3% (inactive) | 1.22% (inactive) |
| Nc1ccc2cn[nH]c2c1 | 104% (inactive) | 97.7% (inactive) | 98.6% (inactive) | 101% (inactive) | 102% (inactive) | 60.8 | 109% (inactive) | -3.77% (inactive) | 109% (inactive) | -1% (inactive) | 2.17% (inactive) | 0.32% (inactive) | -2.55% (inactive) | 102% (inactive) | 0.265 (inactive) | 32% (inactive) | -16.3% (inactive) |
| O=C(c1ccc(Cl)cc1)C1CCCN(Cc2ccc(Oc3ncccn3)cc2)C1 (stereo not drawn) | 108% (inactive) | 104% (inactive) | 106% (inactive) | 87.2% (inactive) | 96.5% (inactive) | 65.7 | 227% (inactive) | 24.4% (inactive) | 93.5% (inactive) | 2% (inactive) | -3.98% (inactive) | -1.25% (inactive) | 2.78% (inactive) | 106% (inactive) | -0.12 (inactive) | 21% (inactive) | -6.03% (inactive) |
